Experimental data reported in PubChem BioAssay (NCI).
Compounds without any hit were thinned out: in the full panel of roughly 79,000, 15% have a hit. Active and inactive are the calls of the source. Rule as the data show it: active = growth inhibition above about 70%; inactive = the rest.

What was measured:
[1] = NCI Yeast Anticancer Drug Screen. Data for the rad52 strain (AID 147);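 also: 0% = growth of vehicle-treated control cultures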; conditions: S. cerevisiae rad52 mutant growth inhibition, active compounds read high
Method in brief: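 The repair-mutant yeast strain was incubated with compounds, then growth was read and inhibition derived relative to vehicle.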

[2] = NCI Yeast Anticancer Drug Screen. Data for the wt1 strain (AID 149);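 also: 0% = growth of vehicle-treated wt1 cultures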; conditions: S. cerevisiae wt1 strain (SPY 50644) growth inhibition, active compounds read high
Method in brief: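 wt1 strain grown with compound or vehicle; inhibition taken from the growth difference.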

[3] = NCI Yeast Anticancer Drug Screen. Data for the rad50EPP+ strain (AID 151);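 also: 0% = growth of vehicle-treated control cultures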; conditions: S. cerevisiae rad50 mutant strain, active compounds read high
Method in brief: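 Vehicle-normalised growth inhibition; rad50EPP+ yeast strain, altered in DNA damage repair, compound-treated.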

[4] = NCI Yeast Anticancer Drug Screen. Data for the mgt1 strain (AID 153); conditions: S. cerevisiae mgt1 mutant growth inhibition, active compounds read high
Method in brief: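 Vehicle-normalized growth inhibition is determined in mgt1 yeast, a strain selected for a defined alteration in DNA repair or cell cycle control.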

[5] = NCI Yeast Anticancer Drug Screen. Data for the rad50 strain (AID 155);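 also: 0% = growth of vehicle-only cultures of the same strain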; conditions: S. cerevisiae rad50 strain growth inhibition, active compounds read high
Method in brief: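 DNA repair mutant yeast, compound exposure, growth read-out; inhibition is taken relative to vehicle.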

[6] = NCI Yeast Anticancer Drug Screen. Data for the mec2-1 strain (AID 157); conditions: S. cerevisiae mec2-1 strain, active compounds read high
Method in brief: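 Mutant yeast (mec2-1) grown with compound; growth inhibition relative to vehicle control reported.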

[7] = NCI Yeast Anticancer Drug Screen. Data for the rad14 strain (AID 159);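 also: 0% = growth of vehicle-treated control cultures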; conditions: S. cerevisiae rad14 strain growth inhibition, active compounds read high
Method in brief: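 DNA repair-defective yeast, compound-exposed; % growth inhibition derived by comparison with vehicle-treated controls.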

[8] = NCI Yeast Anticancer Drug Screen. Data for the sgs1 mgt1 strain (AID 161);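 also: 0% = growth of cultures given vehicle only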; conditions: S. cerevisiae sgs1 mgt1 strain, active compounds read high
Method in brief: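 Percent growth inhibition was derived by comparing compound-exposed mutant yeast with vehicle-exposed cultures. The strain carries alterations in DNA damage repair.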

[9] = NCI Yeast Anticancer Drug Screen. Data for the CLN2oe strain (AID 163);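 also: 0% = growth of vehicle-only control cultures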; conditions: S. cerevisiae CLN2oe strain, active compounds read high
Method in brief: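 Compounds are applied to yeast harbouring a defined cell-cycle control change; reduced growth compared with vehicle-treated controls gives the value.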

[10] = NCI Yeast Anticancer Drug Screen. Data for the cln2 rad14 strain (AID 165);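 also: 0% = growth equal to vehicle treated cultures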; conditions: S. cerevisiae cln2 rad14 strain, active compounds read high
Method in brief: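 Readout is yeast growth inhibition versus vehicle-treated controls, using a strain with cln2 and rad14 alterations exposed to compound.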

[11] = NCI Yeast Anticancer Drug Screen. Data for the bub3 strain (AID 167); conditions: S. cerevisiae bub3 mutant strain, active compounds read high
Method in brief: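 In this screen, a yeast mutant lacking normal mitotic checkpoint function is challenged with compound. Relative growth versus vehicle gives the inhibition value.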

[12] = NCI Yeast Anticancer Drug Screen. Data for the wt2 strain (AID 169);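 also: 0% = growth of vehicle-treated yeast cultures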; conditions: S. cerevisiae wt2 strain growth inhibition, active compounds read high
Method in brief: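 Against vehicle-treated controls, the growth of yeast exposed to each compound was compared, and the inhibition was recorded.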

[13] = NCI Yeast Anticancer Drug Screen. Data for the mlh1 strain (AID 171);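 also: 0% = growth of vehicle-treated control cultures of the same strain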; conditions: S. cerevisiae mlh1 strain growth inhibition, active compounds read high
Method in brief: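 Measured: yeast growth. Reference: vehicle-treated controls. Organism: strain with a defined alteration affecting DNA damage repair or cell cycle control, treated with compound.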

[14] = NCI Yeast Anticancer Drug Screen. Data for the sgs1 strain (AID 173);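 also: 0% = growth of vehicle-only control cultures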; conditions: S. cerevisiae sgs1 mutant, active compounds read high
Method in brief: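 Each compound was added to cultures of the altered yeast strain. Growth was recorded, and inhibition was derived by comparison with vehicle controls.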

[15] = NCI Yeast Anticancer Drug Screen. Data for the mlh1 rad18 strain (AID 175); conditions: S. cerevisiae mlh1 rad18 strain growth inhibition, active compounds read high
Method in brief: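 Genetically defined yeast (DNA repair-deficient) exposed to compounds; growth inhibition determined relative to vehicle.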

[16] = NCI Yeast Anticancer Drug Screen. Data for the rad18 strain (AID 177); conditions: S. cerevisiae rad18 mutant growth inhibition, active compounds read high
Method in brief: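 Vehicle-treated cultures served as the baseline for scoring compound-induced growth inhibition in DNA-repair-mutant yeast.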

[17] = at 5.0 µM (retest, dose inferred, filed as 0.5)
[18] = at 50.0 µM (retest, dose inferred, filed as 5.0)

Measured: growth inhibition

COP(=O)(OC)/C(=C\C1=CN(C(c2ccccc2)(c2ccccc2)c2ccccc2)CN1)NC=O
active: [1]; at 100.0 µM 96% | [2]; at 100.0 µM 96% | [3]; at 11.0 µM 73% | [3]; at 33.0 µM 96% | [3]; at 100.0 µM 97% | [4]; at 100.0 µM 96% | [5]; at 33.0 µM 73% | [5]; at 50.0 µM 98% | [5]; at 100.0 µM 96% | [6]; at 50.0 µM 98.3% | [6]; at 100.0 µM 97% | [7]; at 100.0 µM 96% | [8]; at 50.0 µM 98.3% | [9]; at 100.0 µM 95% | [10]; at 50.0 µM 95.2% | [11]; at 50.0 µM 96.2% | [11]; at 100.0 µM 94% | [12]; at 100.0 µM 96% | [13]; at 33.0 µM 71% | [13]; at 100.0 µM 96% | [14]; at 33.0 µM 79% | [14]; at 100.0 µM 97% | [15]; at 50.0 µM 97% | [16]; at 100.0 µM 95%
inactive: [1]; at 1.2 µM -12% | [1]; at 3.7 µM -15% | [1]; at 11.0 µM -11% | [1]; at 33.0 µM 59% | [2]; at 1.2 µM 12% | [2]; at 3.7 µM 3% | [2]; at 11.0 µM 5% | [2]; at 33.0 µM 54% | [3]; at 1.2 µM 2% | [3]; at 3.7 µM 10% | [4]; at 1.2 µM 6% | [4]; at 3.7 µM -3% | [4]; at 11.0 µM 11% | [4]; at 33.0 µM 67% | [5]; at 1.2 µM -14% | [5]; at 3.7 µM -32% | [5]; [17] 2% | [5]; at 11.0 µM -17% | [5]; [18] -15% | [6]; at 1.2 µM 34% | [6]; at 3.7 µM 13% | [6]; [17] -10% | [6]; at 11.0 µM 30% | [6]; at 33.0 µM 68% | [6]; [18] -4% | [7]; at 1.2 µM 4% | [7]; at 3.7 µM -1% | [7]; at 11.0 µM -5% | [7]; at 33.0 µM 65% | [8]; [17] -9% | [8]; [18] 0% | [9]; at 1.2 µM 3% | [9]; at 3.7 µM 8% | [9]; at 11.0 µM -8% | [9]; at 33.0 µM 25% | [10]; [17] 3% | [10]; [18] 7% | [11]; at 1.2 µM -27% | [11]; at 3.7 µM -41% | [11]; [17] -7% | [11]; at 11.0 µM -41% | [11]; at 33.0 µM 33% | [11]; [18] 2% | [12]; at 1.2 µM -10% | [12]; at 3.7 µM -13% | [12]; at 11.0 µM -6% | [12]; at 33.0 µM 34% | [13]; at 1.2 µM 1% | [13]; at 3.7 µM -13% | [13]; at 11.0 µM -8% | [14]; at 1.2 µM 13% | [14]; at 3.7 µM 20% | [14]; at 11.0 µM 12% | [15]; [17] -22% | [15]; [18] -8% | [16]; at 1.2 µM -7% | [16]; at 3.7 µM -18% | [16]; at 11.0 µM -13% | [16]; at 33.0 µM 40%
